The values below come from PubChem BioAssay (EPA / NIEHS).

The source made the active and inactive calls. The calls were made as follows: active = hit-call score of the fitted dose curve at least 0.9, where 1 is the maximum; inactive = score below 0.9.

What all share (details): mRNA level, 48 h; actives raise or lower the signal
Read-out in assay [1]: Cyclin Dependent Kinase Inhibitor 1A (CDKN1A), CDKN1A (gene 1026)
Put plainly: LTEA_HepaRG_CDKN1A: Life Technologies and Expression Analysis (LTEA) Assay for Cyclin Dependent Kinase Inhibitor 1A (CDKN1A) using HepaRG (AID 2283450). In a few lines: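 Differentiated HepaRG cells in serum-free induction medium, exposed 48 h in duplicate to eight half-log concentrations up to 100 uM in 0.5% DMSO. mRNA measured by TaqMan qRT-PCR, normalized to ACTB, GAPDH, POLR2A; bidirectional fit versus DMSO.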

Read-out in assay [2]: Cyclin D1 (CCND1), CCND1 (gene 595)
Put plainly: LTEA_HepaRG_CCND1: Life Technologies and Expression Analysis (LTEA) Assay for Cyclin D1 (CCND1) using HepaRG (AID 2283451). In a few lines: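 Differentiated HepaRG cells exposed 48 h in serum-free induction medium to eight half-log concentrations from 100 uM top, 0.5% DMSO, duplicates. CCND1 mRNA measured by Fluidigm TaqMan qRT-PCR, normalised to ACTB, GAPDH, POLR2A; bidirectional fit.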

Read-out in assay [3]: catalase (CAT), CAT (gene 847)
Put plainly: LTEA_HepaRG_CAT: Life Technologies and Expression Analysis (LTEA) Assay for catalase (CAT) using HepaRG (AID 2283452). In a few lines:
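Differentiated HepaRG cells in serum-free induction medium were dosed 48 h in duplicate, eight half-log concentrations from 100 uM in 0.5% DMSO. Transcript measured by TaqMan qRT-PCR, normalised to ACTB/GAPDH/POLR2A, fitted bidirectionally against DMSO.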

Read-out in assay [4]: flavin-containing dimethylaniline monooxygenases 3 (FMO3), FMO3 (gene 2328)
The assay is described as follows: LTEA_HepaRG_FMO3: Life Technologies and Expression Analysis (LTEA) Assay for flavin-containing dimethylaniline monooxygenases 3 (FMO3) using HepaRG (AID 2283453).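 As to AC50: FMO3 transcript by TaqMan qRT-PCR normalized to ACTB GAPDH and POLR2A.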 In a few lines: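 HepaRG, 48 h exposure, 8-pt half-log series from 100 uM, 0.5% DMSO vehicle, duplicates; FMO3 transcript by Fluidigm TaqMan qRT-PCR, housekeeping-normalized; gain/loss fit vs DMSO.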

Read-out in assay [5]: Cytochrome P450 (CYP1A1), CYP1A1 (gene 1543)
Put plainly: LTEA_HepaRG_CYP1A1: Life Technologies and Expression Analysis (LTEA) Assay for Cytochrome P450 (CYP1A1) using HepaRG (AID 2283454). In a few lines: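 Differentiated human HepaRG cells, after 48 h plating, exposed in duplicate for 48 h in serum-free induction medium to 8 half-log concentrations up to 100 uM in 0.5% DMSO. CYP1A1 mRNA by qRT-PCR, normalized to ACTB/GAPDH/POLR2A; bidirectional fit versus DMSO.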

Read-out in assay [6]: CFLAR gene, CFLAR (gene 8837)
Put plainly: LTEA_HepaRG_CFLAR: Life Technologies and Expression Analysis (LTEA) Assay for CFLAR gene using HepaRG (AID 2283455). In a few lines:
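HepaRG cells were plated for 48 h, switched to serum-free induction medium, then exposed in duplicate for 48 h to 8 concentrations (top 100 uM, half-log steps, 0.5% DMSO). CFLAR mRNA was measured by qRT-PCR, normalized to ACTB, GAPDH and POLR2A.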

Read-out in assay [7]: Forkhead box O1 (FOXO1), FOXO1 (gene 2308)
The assay is described as follows: LTEA_HepaRG_FOXO1: Life Technologies and Expression Analysis (LTEA) Assay for Forkhead box O1 (FOXO1) using HepaRG (AID 2283456). In a few lines: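 Differentiated human HepaRG cells in serum-free induction medium were exposed in duplicate for 48 h to eight half-log concentrations (top 100 uM, 0.5% DMSO). FOXO1 mRNA was measured by TaqMan qRT-PCR, normalised to ACTB, GAPDH and POLR2A, and fitted bidirectionally against DMSO.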

Read-out in assay [8]: growth arrest and DNA damage 45 (GADD45A), GADD45A (gene 1647)
The assay is described as follows: LTEA_HepaRG_GADD45A: Life Technologies and Expression Analysis (LTEA) Assay for growth arrest and DNA damage 45 (GADD45A) using HepaRG (AID 2283458). In a few lines:
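Differentiated HepaRG cells were exposed in duplicate for 48 h in serum-free induction medium to 8-point half-log concentrations up to 100 uM in 0.5% DMSO. GADD45A mRNA was measured by TaqMan qRT-PCR, normalized to ACTB, GAPDH and POLR2A, with bidirectional fitting versus DMSO.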

Read-out in assay [9]: Forkhead box O3 (FOXO3), FOXO3 (gene 2309)
Put plainly: LTEA_HepaRG_FOXO3: Life Technologies and Expression Analysis (LTEA) Assay for Forkhead box O3 (FOXO3) using HepaRG (AID 2283459). In a few lines:
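Differentiated human HepaRG cells in serum-free induction medium were exposed in duplicate for 48 h to eight half-log concentrations up to 100 uM in 0.5% DMSO. FOXO3 mRNA was quantified by qRT-PCR, normalized to ACTB, GAPDH and POLR2A, with bidirectional fitting versus DMSO.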

Read-out in assay [10]: ABC Transporter (ABCB1), ABCB1 (gene 5243)
Put plainly: LTEA_HepaRG_ABCB1: Life Technologies and Expression Analysis (LTEA) Assay for ABC Transporter (ABCB1) using HepaRG (AID 2283460). In a few lines:
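Differentiated human HepaRG cells, plated 48 h then switched to serum-free induction medium, were exposed in duplicate to eight half-log concentrations up to 100 uM in 0.5% DMSO for 48 h. ABCB1 mRNA was measured by TaqMan qRT-PCR, normalized to ACTB/GAPDH/POLR2A.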

Read-out in assay [11]: growth arrest and DNA damage 45 (GADD45B), GADD45B (gene 4616)
The assay is described as follows: LTEA_HepaRG_GADD45B: Life Technologies and Expression Analysis (LTEA) Assay for growth arrest and DNA damage 45 (GADD45B) using HepaRG (AID 2283461). In a few lines: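 Differentiated human HepaRG cells in serum-free induction medium exposed 48 h in duplicate to eight concentrations, top 100 uM, half-log steps, 0.5% DMSO. GADD45B mRNA by TaqMan qRT-PCR, normalized to ACTB, GAPDH, POLR2A; bidirectional fit versus DMSO.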

Read-out in assay [12]: ABC Transporter (ABCC3), ABCC3 (gene 8714)
The assay is described as follows: LTEA_HepaRG_ABCC3: Life Technologies and Expression Analysis (LTEA) Assay for ABC Transporter (ABCC3) using HepaRG (AID 2283462). In a few lines: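 Differentiated human HepaRG cells exposed 48 h in serum-free induction medium, 0.5% DMSO vehicle, 8-point half-log series to 100 uM in duplicate. ABCC3 mRNA by qRT-PCR, normalised to ACTB, GAPDH, POLR2A; bidirectional fit vs DMSO.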

Read-out in assay [13]: ABC Transporter (ABCB11), ABCB11 (gene 8647)
Put plainly: LTEA_HepaRG_ABCB11: Life Technologies and Expression Analysis (LTEA) Assay for ABC Transporter (ABCB11) using HepaRG (AID 2283463). In a few lines: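 Differentiated human HepaRG cells were exposed for 48 h in serum-free induction medium to eight half-log concentrations up to 100 uM in 0.5% DMSO. ABCB11 mRNA was quantified by qRT-PCR, normalized to ACTB, GAPDH and POLR2A, and fitted bidirectionally versus DMSO.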

Read-out in assay [14]: ABC Transporter (ABCC2), ABCC2 (gene 1244)
Put plainly: LTEA_HepaRG_ABCC2: Life Technologies and Expression Analysis (LTEA) Assay for ABC Transporter (ABCC2) using HepaRG (AID 2283464). In a few lines: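 Differentiated HepaRG cells in serum-free induction medium exposed 48 h to eight half-log concentrations up to 100 uM, 0.5% DMSO, in duplicate. ABCC2 mRNA measured by qRT-PCR (TaqMan, Fluidigm), normalized to ACTB, GAPDH and POLR2A. Fitted in both directions against DMSO.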

Read-out in assay [15]: Broad substrate specificity ATP-binding cassette transporter ABCG2 (Homo sapiens) (UniProt Q9UNQ0)
The assay is described as follows: LTEA_HepaRG_ABCG2: Life Technologies and Expression Analysis (LTEA) Assay for ABC Transporter (ABCG2) using HepaRG (AID 2283465). In a few lines:
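Differentiated HepaRG cells in serum-free induction medium were exposed for 48 h, in duplicate, to eight half-log concentrations up to 100 uM in 0.5% DMSO. ABCG2 mRNA was measured by TaqMan qRT-PCR, normalized to ACTB, GAPDH and POLR2A, and fitted bidirectionally versus DMSO.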

Read-out in assay [16]: ATP-citrate lyase (ACLY), ACLY (gene 47)
The assay is described as follows: LTEA_HepaRG_ACLY: Life Technologies and Expression Analysis (LTEA) Assay for ATP-citrate lyase (ACLY) using HepaRG (AID 2283466). In a few lines: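 Differentiated human HepaRG cells in serum-free induction medium exposed 48 h, in duplicate, to eight half-log concentrations from 100 uM top in 0.5% DMSO; ACLY mRNA measured by qRT-PCR, normalized to ACTB, GAPDH, POLR2A, fitted bidirectionally versus DMSO.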

Read-out in assay [17]: Peroxisomal acyl-coenzyme A oxidase 1 (ACOX1) gene, ACOX1 (gene 51)
The assay is described as follows: LTEA_HepaRG_ACOX1: Life Technologies and Expression Analysis (LTEA) Assay for Peroxisomal acyl-coenzyme A oxidase 1 (ACOX1) gene using HepaRG (AID 2283467). In a few lines:
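Differentiated human HepaRG cells were exposed in duplicate for 48 h in serum-free induction medium to eight half-log concentrations up to 100 uM in 0.5% DMSO. ACOX1 mRNA was then quantified by TaqMan qRT-PCR, normalized to ACTB, GAPDH and POLR2A.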

Read-out in assay [18]: Alkaline Phosphatase, Placental (ALPP) gene, ALPP (gene 250)
The assay is described as follows: LTEA_HepaRG_ALPP: Life Technologies and Expression Analysis (LTEA) Assay for Alkaline Phosphatase, Placental (ALPP) gene using HepaRG (AID 2283468). In a few lines: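 HepaRG cells plated 48 h, then exposed in duplicate for 48 h in serum-free induction medium to 8-point half-log series from 100 uM in 0.5% DMSO. ALPP mRNA by TaqMan qRT-PCR, normalized to ACTB/GAPDH/POLR2A; bidirectional fit versus DMSO.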

Broad substrate specificity ATP-binding cassette transporter ABCG2 (Homo sapiens), sequence (Q9UNQ0 whole entry, looked up): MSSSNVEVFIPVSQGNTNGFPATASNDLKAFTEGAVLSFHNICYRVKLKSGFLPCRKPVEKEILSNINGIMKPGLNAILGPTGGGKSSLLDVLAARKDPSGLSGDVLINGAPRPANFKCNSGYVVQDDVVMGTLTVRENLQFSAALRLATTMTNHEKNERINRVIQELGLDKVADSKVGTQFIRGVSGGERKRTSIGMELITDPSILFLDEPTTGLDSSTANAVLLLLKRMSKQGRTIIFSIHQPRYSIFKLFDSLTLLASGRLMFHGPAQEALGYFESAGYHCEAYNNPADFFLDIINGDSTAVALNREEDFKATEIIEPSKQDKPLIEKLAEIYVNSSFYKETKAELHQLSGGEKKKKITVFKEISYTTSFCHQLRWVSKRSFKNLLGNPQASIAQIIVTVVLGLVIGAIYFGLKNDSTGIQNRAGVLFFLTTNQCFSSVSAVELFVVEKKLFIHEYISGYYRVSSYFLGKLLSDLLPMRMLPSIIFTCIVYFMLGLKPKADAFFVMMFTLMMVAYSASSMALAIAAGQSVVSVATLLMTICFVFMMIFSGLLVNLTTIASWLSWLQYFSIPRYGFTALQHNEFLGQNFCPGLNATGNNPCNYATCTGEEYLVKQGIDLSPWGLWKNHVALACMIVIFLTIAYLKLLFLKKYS

For the molecule `CN(C)C(=O)NC1(c2ccccc2)CCN(CC[C@@]2(c3ccc(F)c(F)c3)CN(C(=O)c3ccccc3)CCO2)CC1`, the call in assay [1], in [2], in assay [3], in [6], in assay [7] and in assay [8] was inactive. The call in assay [9], in [11], in [15], in assay [17] and in [18] was inactive. In addition, the AC50 – broadly, the concentration giving half of the maximal activity seen – in assay [4] was 57 µM (active); in assay [5] it was 47 µM (active); in [10] it was 1.86 µM (active); in assay [12], 47 µM (active); in assay [13] it was 1.96 µM (active); in [14], 3.81 µM (active). The AC50 in [16] was 47 µM (active).
As to `CC(=O)CC(c1ccccc1)c1c(O)c2ccccc2oc1=O` (centres undefined), the result in [1], in [2], in [3], in [4], in [5] and in [6] was inactive. Besides, the molecule was called inactive in assay [7], in assay [8], in assay [9], in assay [10], in assay [12] and in [13]. Further, the molecule was classed as inactive in assay [14], in assay [15] and in assay [18]. For the same molecule, the AC50 in [16] was 50 µM (active).
